Test results taken from PubChem BioAssay.

Tested on: XIP peptide (Xip251-270) binding
Test: small-molecule binders of XIP peptide, primary screen, biochemical, small-molecule microarray, fluorescence 635/667 nm, 0.1 µg/mL protein (AID 1182)
Settings: fluorescent protein binding, 635 nm, higher = more signal, called active from +8 up or from −8 down

Composite z-score, inactive:
COc1ccc(O[C@H]2C=C[C@@H](c3ccccc3)O[C@@H]2CON=C(C)CCC(=O)OC[C@H]2O[C@H](c3ccccc3)C=C[C@@H]2Oc2ccc(OC)cc2)cc1 0.392
CO[C@@H]1COC(=O)CC=C[C@H](C)[C@H](OC)COC(=O)[C@H](C)NC(=O)CC=C[C@H]1C -0.436
CC(=O)OC[C@H]1O[C@@H](ON=C(C)CCN2CCCc3nc(C)c(C)cc32)[C@H](OC(C)=O)[C@@H](OC(C)=O)[C@@H]1OC(C)=O -0.444
Cc1ccc(S(=O)(=O)OC[C@H]2CN3[C@H](c4ccc(Br)cc4)[C@@H](C)CC[C@H]3C(=O)O2)cc1 0.225
CON=C[C@@H](NS(=O)(=O)c1ccc(C)cc1)[C@H](C)C=CCC(=O)OC 0.212
CCOC(=O)C1=NO[C@@]2(C=C(Br)C3(OCCCO3)[C@H]3O[C@H]32)C1 2.67
O=C(NN=C1C[C@@H](O)[C@@H](O)[C@@H]2[C@@H]3C(=O)N(Cc4ccccc4)C(=O)[C@@H]3CC[C@@H]12)OCc1ccccc1 -0.0255
CO[C@@H]1COC(=O)CC=C[C@@H](C)[C@H](OC)COC(=O)[C@@H](C)COC(=O)CC=C[C@H]1C -0.0671
O=C(NN=C1C[C@@H](O)[C@@H](O)[C@@H]2[C@@H]3C(=O)N(C4CCCCC4)C(=O)[C@@H]3CC[C@H]12)OCc1ccccc1 -0.142
O=c1n(Cc2cc3c(cc2Cl)OCO3)c(=O)n2n1CC[C@@H]1C(=NOC[C@@H](O)COCc3ccco3)[C@H]3O[C@H]3[C@@H](O)[C@@H]12 -0.45
O=C1C=C[C@@H](O)[C@@H]2[C@@H]3C(=O)N(c4ccc(F)cc4F)C(=O)[C@@H]3CC[C@@H]12 0.25
CCOC(=O)[C@H](CC(C)C)NC(=O)CCC1CC(OC(=O)NCc2cccc3ccccc23)CC2(CCCC(COC(=O)NCCCN3CCCC3=O)O2)O1 (stereo partly specified) -0.0359
COc1ccc(O[C@H]2C=C[C@@H](c3ccccc3)O[C@@H]2COC(=O)CCC(C)=NOC(C)CN2CCCc3nc(C)c(C)cc32)cc1 (stereo partly specified) 0.53
O=C1CCCC=C1C(O)CCOC(c1ccccc1)(c1ccccc1)c1ccccc1 (stereo unspecified) -0.0848
C[C@H]1CC[C@H]2C(=O)OC(CO)CN2[C@@H]1c1ccc(Br)cc1 (stereo partly specified) 0.201
CCOC(=O)[C@H](Cc1ccccc1)NC(=O)CCC1CC(OC(=O)NCc2ccc3c(c2)OCO3)CC2(CCCC(COC(=O)NCCc3ccccc3OC)O2)O1 (stereo partly specified) 0.581
O=C1CCCC=C1C(CCc1ccccc1)OC(=O)c1ccc(Br)cc1 (stereo unspecified) 0.622
COC(=O)CC=C[C@@H](C)[C@@H](C=NOC(C)CN1CCCc2nc(C)c(C)cc21)OC (stereo partly specified) 0.327
CCOC(=O)[C@H](Cc1ccccc1)NC(=O)CCC1CC(OC(=O)NCc2ccc3c(c2)OCO3)CC2(CCCC(COC(=O)NCCC(C)C)O2)O1 (stereo partly specified) 0.644
COc1ccc(COC(=O)NN=C2C[C@@H](O)[C@@H](O)[C@@H]3[C@@H]4C(=O)N(Cc5ccccc5)C(=O)[C@@H]4CC[C@H]23)cc1 0.0712
CCOC(=O)[C@H](Cc1ccccc1)NC(=O)CCC1CC(OC(=O)NCc2cccc3ccccc23)CC2(CCCC(COC(=O)NCCC(C)C)O2)O1 (stereo partly specified) 0.646
C=CC[C@@H]1C=C[C@H](ON=C(C)CCN2CCc3nc(-c4ccccc4)c(-c4ccccc4)cc3C2)[C@@H](CO)O1 0.957
CO[C@H]1COC(=O)[C@H](C)NC(=O)[C@@H](C)COC(=O)[C@H]2CCCN2C(=O)CC=C[C@H]1C -0.077
CCOC(=O)[C@H](CC(C)C)NC(=O)CCC1CC(OC(=O)NCc2ccc3c(c2)OCO3)CC2(CCCC(COC(=O)NCC(c3ccccc3)c3ccccc3)O2)O1 (stereo partly specified) 0.717
CC(CCN1CCCCc2nc(C)c(C)cc21)=NO[C@@H](C)c1cn([C@H](CO)Cc2ccccc2)nn1 0.305
CC(=O)OC[C@H]1OC(ON=CC[C@@H]2C=C[C@H](OC(C)=O)[C@@H](COC(C)=O)O2)[C@H](OC(C)=O)[C@@H](OC(C)=O)[C@@H]1OC(C)=O (stereo partly specified) -0.476
CCOC(=O)NN=C1C[C@@H](O)[C@@H](O)[C@@H]2[C@@H]3C(=O)N(Cc4ccccc4)C(=O)[C@@H]3CC[C@H]12 -0.405
CC(C)C[C@H](NC(=O)CCC1CC(OC(=O)NCc2cccc3ccccc23)CC2(CCCC(COC(=O)NCc3ccccc3)O2)O1)C(=O)NCC(c1ccccc1)c1ccccc1 (stereo partly specified) -0.284
COc1ccc(O[C@H]2C=C[C@@H](c3ccccc3)O[C@@H]2CON=C(C)C)cc1 0.862
CON=C1[C@H]2CCn3c(=O)n(-c4ccccc4)c(=O)n3[C@H]2[C@H](O)[C@@H]2O[C@H]12 -0.0682
CC(CCN1CCc2nc(-c3ccccc3)c(-c3ccccc3)cc2C1)=NOC[C@@H](O)[C@H]1O[C@@H]2OC(C)(C)O[C@@H]2[C@H]1O 0.176
CC(CCN1CCCc2nc(C)c(C)cc21)=NO[C@@H](C)c1cc(-c2c(C)cc(C)cc2C)no1 0.268
CCCNC(=O)OC[C@H]1O[C@H](CCON=C(C)CCN2CCCc3nc(C)c(C)cc32)C=C[C@@H]1Oc1ccc(OC)cc1 -0.0364
CCOC(=O)[C@H](CC(C)C)NC(=O)CCC1CC(OC(=O)NCc2cccc3ccccc23)CC2(CCCC(COC(=O)NCc3cccc(C(F)(F)F)c3)O2)O1 (stereo partly specified) -0.364
O=C1CCCC(C2=CCCCC2=O)C1 (stereo unspecified) -0.273
CCc1cc2c(nc1CC)CCN(CCC(C)=NO[C@@H](C)c1cn([C@H](CO)Cc3ccccc3)nn1)C2 0.444
